Results with a measured potency or affinity are listed apart.
test system: Staphylococcus aureus; settings: Concentration 32 ug.mL-1;; ASSAY_TEST Inhibition of Bacterial Growth; detection method Absorption (OD600); MEDIA CAMHB; plate type 384well; NBS; CORNING #3640; time 18 hr

Compound	Inhibition [%]
COc1ccc(OC)c(NC(=O)Cn2nc3ccc(SCc4ccc(Cl)cc4)nn3c2=O)c1	-2.6
CCc1ccccc1Sc1nccn2c(=O)n(CC(=O)Nc3ccc(OC)cc3)nc12	-2.16
Cc1ccc(-c2ccc3nn(CC(=O)Nc4ccccc4)c(=O)n3n2)cc1C	3.99
COc1cc(OC)c(NC(=O)Cn2nc3c(Sc4cccc(C)c4)nccn3c2=O)cc1Cl	10.36
Cc1cc2nn(CC(=O)Nc3cc(F)ccc3F)c(=O)n2c(Nc2ccc(F)c(C)c2)n1	-14.31
Cc1nnc2ccc(S(=O)(=O)N(Cc3ccccc3Cl)c3cccc(F)c3)cn12	-1.06
CCCCOc1ccc(-c2cc3c4nnc(SCC(=O)Nc5ccc(C)c(F)c5)n4ccn3n2)cc1	5.13
COC(=O)c1ccc(NC(=O)Cn2nc3c4cc(-c5ccc(F)cc5)nn4ccn3c2=O)cc1	-6.17
COc1cccc(CNC(=O)CSc2nnc3c(=O)n(-c4ccc(F)cc4)ccn23)c1OC	19.94
O=C(Cn1nc2c3sc(N4CCCC4)nc3ncn2c1=O)Nc1ccccc1Br	3.7
O=C(CSc1nnc2c(=O)n(-c3ccc(F)c(F)c3)ccn12)c1ccccc1Cl	3.6
CC(C)CCn1c(=O)c2sccc2n2c(=O)n(CC(N)=O)nc12	1.13
Cc1ccc(C)c(NC(=O)Cn2nc3c(SCc4ccc(Cl)cc4)nccn3c2=O)c1	7.31
CC(C)NC(=O)CSc1nnc2c(=O)n(Cc3ccc(F)cc3)ccn12	-0.55
O=c1c2sccc2n2c(=O)n(Cc3cccc(Cl)c3)nc2n1Cc1cccs1	18.24
Cc1ccc(-c2cc3c4nnc(CCC(=O)N5CCN(c6ccccn6)CC5)n4ccn3n2)cc1C	-0.56
O=c1c2nn(Cc3cccc([N+](=O)[O-])c3)c(=O)n2ccn1-c1ccccc1	-0.55
CCOc1ccc(-n2ccn3c(SCC(=O)Nc4cc(OC)cc(OC)c4)nnc3c2=O)cc1	7.49
O=c1n(Cc2nc(-c3ccc(F)cc3)no2)nc2ccc(-c3ccccc3)nn12	3.21
O=C(Cn1nc2c(Sc3ccccc3)nccn2c1=O)Nc1ccc2c(c1)OCCO2	-4.66

Compound	Inhibition [%]
O=c1c2sccc2n2c(=O)n(Cc3cccc(C(F)(F)F)c3)nc2n1Cc1cccs1	22.09
O=S(=O)(c1cccn2cnnc12)N(Cc1ccccc1F)c1ccc(F)c(F)c1	-22.58
COc1ccc(NC(=O)Cn2nc3c(SC4CCCCC4)nccn3c2=O)cc1	-2.9
COc1ccc(CN(c2ccc(F)cc2)S(=O)(=O)c2cccn3c(C)nnc23)cc1	15.23
CC(=O)c1ccc(NC(=O)Cn2nc3ccc(-c4ccc(C)cc4)nn3c2=O)cc1	10.69
Cc1cccc(NC(=O)Cn2c(=O)c3nnc(C(C)C)n3c3ccccc32)c1	1.06
CC(C)CCn1c(=O)c2sccc2n2c(=O)n(CCOc3ccccc3)nc12	0.45
Cc1cc(C)c(NC(=O)Cn2nc3ccc(SC4CCCCC4)nn3c2=O)c(C)c1	7.62
O=C(Cn1nc2c(Oc3ccccc3)nccn2c1=O)Nc1cc(F)ccc1F	-5.96
CCc1nnc2c(SCC(=O)Nc3ccc(C)cc3Br)nc3ccccc3n12	2.22
CC(C)c1nnc2c(SCC(=O)Nc3ccccc3C(F)(F)F)nc3ccccc3n12	6.66
COc1ccc(C(=O)CSc2nnc3c(=O)n(-c4ccc(F)cc4)ccn23)cc1OC	16.25
CC(C)CCn1c(=O)c2ccc(C(=O)NC3CCCC3)cc2n2c(=S)[nH]nc12	-2
Cc1ccc(N(Cc2cc(F)cc(F)c2)S(=O)(=O)c2cccn3c(C)nnc23)cc1	11.96
COc1ccccc1N1CCN(C(=O)Cn2nc3ccc(-c4ccc(Cl)cc4)nn3c2=O)CC1	8.63
CCOc1ccc(-n2ccn3c(SC(C)C(=O)Nc4ccc(OC)cc4)nnc3c2=O)cc1 (stereo not drawn)	5.98
Cc1cccc(N(Cc2ccccc2)S(=O)(=O)c2cccn3c(C)nnc23)c1	19.49
C=Cc1ccc(CN(c2ccc(C(C)C)cc2)S(=O)(=O)c2cccn3c(C)nnc23)cc1	-12.1
Cc1cccc(NC(=O)Cn2nc3c(Sc4ccccc4)nccn3c2=O)c1	-16.15

test system: Escherichia coli; settings: Concentration 32 ug.mL-1;; ASSAY_TEST Inhibition of Bacterial Growth; detection method Absorption (OD600); MEDIA CAMHB; plate type 384well; NBS; CORNING #3640; time 18 hr

Compound	Inhibition [%]
COc1ccc(OC)c(NC(=O)Cn2nc3ccc(SCc4ccc(Cl)cc4)nn3c2=O)c1	-8.88
CCc1ccccc1Sc1nccn2c(=O)n(CC(=O)Nc3ccc(OC)cc3)nc12	-10.01
Cc1ccc(-c2ccc3nn(CC(=O)Nc4ccccc4)c(=O)n3n2)cc1C	-8.76
COc1cc(OC)c(NC(=O)Cn2nc3c(Sc4cccc(C)c4)nccn3c2=O)cc1Cl	-1.94
Cc1cc2nn(CC(=O)Nc3cc(F)ccc3F)c(=O)n2c(Nc2ccc(F)c(C)c2)n1	0.42
Cc1nnc2ccc(S(=O)(=O)N(Cc3ccccc3Cl)c3cccc(F)c3)cn12	-5.9
CCCCOc1ccc(-c2cc3c4nnc(SCC(=O)Nc5ccc(C)c(F)c5)n4ccn3n2)cc1	-2.67
COC(=O)c1ccc(NC(=O)Cn2nc3c4cc(-c5ccc(F)cc5)nn4ccn3c2=O)cc1	3.19
COc1cccc(CNC(=O)CSc2nnc3c(=O)n(-c4ccc(F)cc4)ccn23)c1OC	2.01
O=C(Cn1nc2c3sc(N4CCCC4)nc3ncn2c1=O)Nc1ccccc1Br	-11.75
O=C(CSc1nnc2c(=O)n(-c3ccc(F)c(F)c3)ccn12)c1ccccc1Cl	-5.26
CC(C)CCn1c(=O)c2sccc2n2c(=O)n(CC(N)=O)nc12	-3.19
Cc1ccc(C)c(NC(=O)Cn2nc3c(SCc4ccc(Cl)cc4)nccn3c2=O)c1	-3.74
CC(C)NC(=O)CSc1nnc2c(=O)n(Cc3ccc(F)cc3)ccn12	-7.51
O=c1c2sccc2n2c(=O)n(Cc3cccc(Cl)c3)nc2n1Cc1cccs1	-5.83
Cc1ccc(-c2cc3c4nnc(CCC(=O)N5CCN(c6ccccn6)CC5)n4ccn3n2)cc1C	-4.11
O=c1c2nn(Cc3cccc([N+](=O)[O-])c3)c(=O)n2ccn1-c1ccccc1	-2.06
CCOc1ccc(-n2ccn3c(SCC(=O)Nc4cc(OC)cc(OC)c4)nnc3c2=O)cc1	-3.15
O=c1n(Cc2nc(-c3ccc(F)cc3)no2)nc2ccc(-c3ccccc3)nn12	-3.67
O=C(Cn1nc2c(Sc3ccccc3)nccn2c1=O)Nc1ccc2c(c1)OCCO2	-0.55

Compound	Inhibition [%]
O=c1c2sccc2n2c(=O)n(Cc3cccc(C(F)(F)F)c3)nc2n1Cc1cccs1	2.86
O=S(=O)(c1cccn2cnnc12)N(Cc1ccccc1F)c1ccc(F)c(F)c1	5.15
COc1ccc(NC(=O)Cn2nc3c(SC4CCCCC4)nccn3c2=O)cc1	-3.75
COc1ccc(CN(c2ccc(F)cc2)S(=O)(=O)c2cccn3c(C)nnc23)cc1	-3.22
CC(=O)c1ccc(NC(=O)Cn2nc3ccc(-c4ccc(C)cc4)nn3c2=O)cc1	-3.43
Cc1cccc(NC(=O)Cn2c(=O)c3nnc(C(C)C)n3c3ccccc32)c1	-8.16
CC(C)CCn1c(=O)c2sccc2n2c(=O)n(CCOc3ccccc3)nc12	-7.84
Cc1cc(C)c(NC(=O)Cn2nc3ccc(SC4CCCCC4)nn3c2=O)c(C)c1	-6.45
O=C(Cn1nc2c(Oc3ccccc3)nccn2c1=O)Nc1cc(F)ccc1F	-11.57
CCc1nnc2c(SCC(=O)Nc3ccc(C)cc3Br)nc3ccccc3n12	-2.07
CC(C)c1nnc2c(SCC(=O)Nc3ccccc3C(F)(F)F)nc3ccccc3n12	-3.21
COc1ccc(C(=O)CSc2nnc3c(=O)n(-c4ccc(F)cc4)ccn23)cc1OC	-2.12
CC(C)CCn1c(=O)c2ccc(C(=O)NC3CCCC3)cc2n2c(=S)[nH]nc12	-7.9
Cc1ccc(N(Cc2cc(F)cc(F)c2)S(=O)(=O)c2cccn3c(C)nnc23)cc1	-4.21
COc1ccccc1N1CCN(C(=O)Cn2nc3ccc(-c4ccc(Cl)cc4)nn3c2=O)CC1	0.78
CCOc1ccc(-n2ccn3c(SC(C)C(=O)Nc4ccc(OC)cc4)nnc3c2=O)cc1 (stereo not drawn)	-5.92
Cc1cccc(N(Cc2ccccc2)S(=O)(=O)c2cccn3c(C)nnc23)c1	-3.05
C=Cc1ccc(CN(c2ccc(C(C)C)cc2)S(=O)(=O)c2cccn3c(C)nnc23)cc1	1.96
Cc1cccc(NC(=O)Cn2nc3c(Sc4ccccc4)nccn3c2=O)c1	-1.95
